Reference: PubChem BioAssay AID1159580 (chemical genetic matrix, 2015)
Where “and” joins values, the source holds several entries; their conditions need not be identical. Equal values may be shown once. Among all 5,500 compounds or so, about 2,000 (36%) were called active. Inconclusive results (about 18%) are left out. No stated cut-off is given here; in the data, active means normalized growth mostly below about 0.91 (no sharp cut-off); inconclusive means no clear call, values can overlap the other calls; inactive means mostly above about 0.92. The list shows a part of the results.

Assay: chemical genetic growth profiling, strain panel (AID 1159580);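 further: tested at 20 µM; growth read once vehicle control cultures reached saturation at 30 °C; 1 = growth at the plate median or of vehicle wells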
Details: S. cerevisiae deletion strains, growth OD

Measured: normalized growth

CCOC(=O)[C@H](CCc1ccccc1)N[C@@H](C)C(=O)N1CCC[C@H]1C(=O)O
inactive: locus YAL021C, strain ccr4, stronger effect = lower value 0.98 | locus YAL026C, strain drs2, stronger effect = lower value 1 | locus YAL030W, strain snc1, stronger effect = lower value 0.992 | locus YBL061C, strain skt5, stronger effect = lower value 0.987 | locus YBR009C, strain hhf1, stronger effect = lower value 1.01 | locus YBR021W, strain FUR4, stronger effect = lower value 1.01 | locus YBR023C, strain chs3, stronger effect = lower value 0.988 | locus YBR171W, strain sec66, stronger effect = lower value 0.979 | locus YBR229C, strain ROT2, stronger effect = lower value 1 | locus YBR231C, strain swc5, stronger effect = lower value 1 | locus YBR279W, strain paf1, stronger effect = lower value 0.973 | locus YCL011C, strain gbp2, stronger effect = lower value 0.976 | locus YCL016C, strain dcc1, stronger effect = lower value 0.969 | locus YCL029C, strain bik1, stronger effect = lower value 1.02 | locus YCL061C, strain MRC1, stronger effect = lower value 1.01 | locus YCL069W, strain vba3, stronger effect = lower value 0.988 | locus YCR088W, strain abp1, stronger effect = lower value 0.995 | locus YDL005C, strain med2, stronger effect = lower value 0.995 | locus YDL035C, strain GPR1, stronger effect = lower value 1.03 | locus YDL040C, strain nat1, stronger effect = lower value 0.992 | locus YDL074C, strain BRE1, stronger effect = lower value 1.02 | locus YDL101C, strain DUN1, stronger effect = lower value 1.01 | locus YDL134C, strain PPH21, stronger effect = lower value 1.01 | locus YDL185W, strain tfp1, stronger effect = lower value 1.01 | locus YDL192W, strain arf1, stronger effect = lower value 1.01 | locus YDR001C, strain nth1, stronger effect = lower value 0.996 | locus YDR069C, strain doa4, stronger effect = lower value 0.984 | locus YDR101C, strain arx1, stronger effect = lower value 0.994 | locus YDR137W, strain rgp1, stronger effect = lower value 0.988 | locus YDR159W, strain sac3, stronger effect = lower value 0.937 | locus YDR162C, strain NBP2, stronger effect = lower value 1.01 | locus YDR195W, strain ref2 0.981 | locus YDR297W, strain sur2, stronger effect = lower value 1 | locus YDR318W, strain mcm21, stronger effect = lower value 1.02 | locus YDR334W, strain swr1, stronger effect = lower value 0.998 | locus YDR335W, strain msn5, stronger effect = lower value 0.991 | locus YDR388W, stronger effect = lower value 1.02 | locus YDR392W, strain spt3, stronger effect = lower value 0.923 | locus YDR502C, strain sam2, stronger effect = lower value 1.01 | locus YEL003W, strain gim4, stronger effect = lower value 1 | locus YEL037C, strain rad23, stronger effect = lower value 0.988 | locus YEL061C, strain CIN8 (second series), stronger effect = lower value 0.999 | locus YEL061C, strain CIN8, stronger effect = lower value 0.999 | locus YER015W, strain faa2, stronger effect = lower value 1 | locus YER016W, strain bim1, stronger effect = lower value 0.98 | locus YER110C, stronger effect = lower value 1.02 | locus YER111C, strain swi4, stronger effect = lower value 0.985 | locus YER155C, strain BEM2 (second series), stronger effect = lower value 1.02 | locus YER155C, strain BEM2, stronger effect = lower value 0.996 | locus YER167W, strain BCK2, stronger effect = lower value 0.997 | locus YFR010W, strain ubp6, stronger effect = lower value 1.01 | locus YGL078C, strain dbp3, stronger effect = lower value 1.01 | locus YGL086W, strain mad1, stronger effect = lower value 0.998 | locus YGL167C, strain pmr1, stronger effect = lower value 0.99 | locus YGL173C, strain kem1, stronger effect = lower value 0.995 | locus YGL227W, strain vid30, stronger effect = lower value 0.996 | locus YGL240W, strain doc1, stronger effect = lower value 0.985 | locus YGL248W, strain PDE1, stronger effect = lower value 1 | locus YGL253W, strain hxk2, stronger effect = lower value 0.987 | locus YGR078C, strain PAC10, stronger effect = lower value 1.02 | locus YGR135W, strain pre9, stronger effect = lower value 1.02 | locus YGR252W, strain gcn5, stronger effect = lower value 1.05 | locus YHR013C, strain ard1, stronger effect = lower value 0.967 | locus YHR027C, strain rpn1, stronger effect = lower value 1.01 | locus YHR030C, strain SLT2, stronger effect = lower value 0.998 and 1.03 | locus YHR079C, strain IRE1 (second series), stronger effect = lower value 1.01 | locus YHR079C, strain IRE1, stronger effect = lower value 1.05 | locus YHR094C, strain hxt1, stronger effect = lower value 1.01 | locus YHR129C, strain ARP1, stronger effect = lower value 0.998 | locus YHR142W, strain chs7, stronger effect = lower value 0.98 | locus YHR200W, strain rpn10, stronger effect = lower value 1.01 | locus YIL066C, strain RNR3, stronger effect = lower value 1.01 | locus YIL073C, strain SPO22, stronger effect = lower value 1.07 | locus YIL125W, strain kgd1, stronger effect = lower value 1.01 | locus YIR030C, strain dcg1, stronger effect = lower value 1.01 | locus YJL092W, strain hpr5, stronger effect = lower value 1 | locus YJL095W, strain BCK1 (second series), stronger effect = lower value 1 | locus YJL095W, strain BCK1, stronger effect = lower value 1.02 and 1.03 | locus YJL115W, strain asf1, stronger effect = lower value 0.989 | locus YJL129C, strain trk1, stronger effect = lower value 0.954 | locus YJL134W, strain LCB3, stronger effect = lower value 1 | locus YJL154C, strain vps35, stronger effect = lower value 0.99 | locus YJL164C, strain tpk1, stronger effect = lower value 0.98 | locus YJL166W, strain qcr8, stronger effect = lower value 1 | locus YJL168C, strain set2, stronger effect = lower value 1.01 | locus YJL187C, strain SWE1 (second series), stronger effect = lower value 1.01 | locus YJR043C, strain POL32, stronger effect = lower value 1.03 | locus YJR066W, strain TOR1, stronger effect = lower value 0.985
